Five compounds from PubChem BioAssay can be followed below.

“And” between values parts separate entries of the source, which are not always exact repeats. Equal entries are not always repeated. The source made the active and inactive calls.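 Rule for the calls, unless noted: active = inhibition at or above 50% relative to wild type and mutant plate controls; inactive = inhibition below 50%.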

Assay [1] is described as follows: inhibitors of TNFa-induced NFkB p65 translocation, primary screen, imaging, HUVEC, MLSMR starter and 10KST1 sets (AID 438;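 active = inhibition above 20% together with a positive visual image hit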;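 note: compound added about 3h40 before a 20 min TNFalpha stimulation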;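 for inhibition: signal is the nuclear over cytoplasmic p65 intensity ratio per well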). Conditions: HUVEC TNFa-induced p65 nuclear translocation; cell count: measured here: nuclei count (cytotoxicity indicator), at 2.08 µM; inhibition: at 2 µM, stronger effect = higher value, 0% TNFa-plus-vehicle, 100% no-TNFa wells.
Assay [2] can be described thus: reduction of polyQ htt aggregates in cells – imaging, exon1htt(103Q)mCFP cells, high-content imaging, primary screen (AID 483;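 active = visual image review flags a hit and inhibition of aggregation exceeds 20%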;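 note: compound exposure lasted 3 days before fixation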;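 for nuclei count: percent of the per-plate median nuclei count of sample wells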). Conditions: exon1htt(103Q)mCFP cell line, aggregate imaging, at 2 µM; inhibition of aggregation: stronger effect = higher value; nuclei count: measured here: cell count, toxicity.
Assay [3] in a line: endothelial E-selectin expression blockers – imaging, HUVEC, immunofluorescence, MLSMR starter and 10KST1 sets, primary screen (AID 487;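 active = visually confirmed hit in the image check and inhibition above 20%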;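 for inhibition: signal is fraction of cell area covered by stained E-selectin grains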;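 for nuclei count: 100% = median nuclei count of all wells on the same plate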). Conditions: HUVEC TNFalpha-induced E-selectin immunofluorescence imaging, at 2 µM; inhibition: stronger effect = higher value; nuclei count: measured here: cell number, toxicity.
Assay [4] can be described thus: Primary imaging screen for DUSP6 inhibitors that restore phospho-Erk in transfected HeLa cells, chemical complementation (AID 609;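 active = compounds giving at least 50% inhibition in the cell-based MKP-3 phosphatase rescue imaging test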;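 for inhibition: phospho-Erk level distribution per well compared with pooled transfected vehicle control wells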). Particulars: HeLa MKP-3 transfected, phospho-Erk imaging KS statistic, at 10 µM, cells stimulated with TPA for 15 min.
The target in assay [5] is Dual specificity protein phosphatase 6 (Homo sapiens) (UniProt Q16828). The description is as above. Conditions: HeLa MKP-3 transfected, phospho-Erk imaging KS statistic; at 10 µM; stronger effect = higher value; cells stimulated with TPA for 15 min.
Assay [6] addresses Voltage-gated potassium channel subunit beta-2 (Rattus norvegicus) (UniProt P62483). As to the kind of experiment: inhibitors of rat Kvbeta2 reductase activity – biochemical, NADPH fluorescence, primary screen (AID 622;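 active = fluorescence slope higher than the sample average by over 3 SD, cut at about -0.22 in these data, passing the limit was not always enough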;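 note: slope of raw intensity against log time taken from 70 to 1610 s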). Particulars: recombinant KvBeta, 4-cyanobenzaldehyde reduction, at 10 µM, stronger effect = higher value.
Assay [7] shares this target. As to the kind of experiment: enhancers of rat Kvbeta2 NADPH turnover – biochemical, NADPH fluorescence, primary screen (AID 623;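 active = NADPH fluorescence slope more negative than the mean of all samples by about 3 SD, 99.7% confidence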;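 note: fluorescence intensity change per second fitted from 20 to 320 s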). Particulars: Recombinant KvBeta, NADPH fluorescence decrease slope, 10 min; at 10 µM; stronger effect = lower value.
For assay [8], the target named is Alpha-2C adrenergic receptor (Homo sapiens) (UniProt P18825). Nature of the assay: compounds altering alpha2C-coupled GIRK flux – cell-based, HEK293 alpha2C/GIRK1/2, thallium flux, primary screen (AID 624;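 active = fluorescence slope after compound addition differing from the mean of all screened samples at 99.7% confidence, in either direction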;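 note: slope of fluorescence ratio to pre-addition baseline per second over 15 to 24 s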). Particulars: thallium flux BTC fluorescence, at 10 µM, actives lie on both sides.
A short description of assay [9]: inhibitors of larval lipid processing in zebrafish, primary screen, whole organism, PED6 fluorescence, gall bladder and intestine (AID 686;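 active = a full or partial loss of lipid-probe fluorescence in the fish gall bladder, intestine or both, judged by eye; inactive = no fluorescence loss, or compound toxic to the fish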;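 note: larvae 5 to 7 days old with five fish per well; signal comes from phospholipase A2 cleavage of quenched PED6 carried via bile; overnight exposure to compound and PED6 before scoring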). Particulars: Zebrafish larvae PED6 lipid processing, fluorescence scoring; screened at 20 µM (by protocol).
Assay [10] in a line: loss of swimming-algae plug formation – whole organism, Chlamydomonas reinhardtii, WT vs cilia-less mutant, absorbance, 96-well, primary screen (AID 463189).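 Note: 0% = wild type cc124 cells in DMSO and 100% = ciliumless bld1 mutant cells.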 Particulars: Chlamydomonas reinhardtii gravitaxis, OD600 absorbance, 2 days; at 10 µM; stronger effect = higher value.
The nature of assay [11]: blockers of RIG-like receptor reporter activation – cell-based, Sendai virus stimulus, luciferase, 10K MLSCN set, TLR/RLR signaling modifier project, primary screen (AID 602276;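 active = inhibition at or above 50% at 10 µM; inactive = inhibition below 50%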;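 note: firefly luciferase from ISG56 promoter only with Renilla not read in this screen; 0% = Sendai virus plus DMSO and 100% = medium plus DMSO without virus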). Conditions: HEK293 RL24 IRF3 luciferase reporter, at 10 µM, stronger effect = higher value. A general note: A reporter such as luciferase makes a cellular process visible.
The nature of assay [12]: TLR3 IRF3 reporter activation blockers – cell-based, poly I:C stimulus, luciferase, 10K MLSCN set, primary screen (AID 602277;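 active = inhibition of the reporter signal at or above 50%; inactive = inhibition below 50%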). Conditions: HEK293-TLR3 RL24 IRF3 luciferase reporter, at 10 µM, stronger effect = higher value.
[13] abbreviates: measured here: cell density z-score.
[14] abbreviates: measured here: nuclear c-Myc green intensity z-score.
Setting [15] is: measured here: nuclear pErk red intensity z-score, stronger effect = higher value.

Sequence of Voltage-gated potassium channel subunit beta-2 (Rattus norvegicus) (P62483 whole entry, looked up): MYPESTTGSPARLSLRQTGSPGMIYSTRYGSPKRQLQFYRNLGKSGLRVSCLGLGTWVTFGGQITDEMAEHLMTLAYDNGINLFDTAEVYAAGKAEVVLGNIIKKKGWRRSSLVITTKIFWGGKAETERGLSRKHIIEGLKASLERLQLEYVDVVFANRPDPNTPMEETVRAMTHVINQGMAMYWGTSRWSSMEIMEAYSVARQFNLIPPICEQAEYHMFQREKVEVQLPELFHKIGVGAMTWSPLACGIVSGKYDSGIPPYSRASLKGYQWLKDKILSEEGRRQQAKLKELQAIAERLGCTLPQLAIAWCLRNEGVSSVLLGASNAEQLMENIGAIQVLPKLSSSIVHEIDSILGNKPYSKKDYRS
Sequence of Alpha-2C adrenergic receptor (Homo sapiens) (P18825 whole entry, looked up): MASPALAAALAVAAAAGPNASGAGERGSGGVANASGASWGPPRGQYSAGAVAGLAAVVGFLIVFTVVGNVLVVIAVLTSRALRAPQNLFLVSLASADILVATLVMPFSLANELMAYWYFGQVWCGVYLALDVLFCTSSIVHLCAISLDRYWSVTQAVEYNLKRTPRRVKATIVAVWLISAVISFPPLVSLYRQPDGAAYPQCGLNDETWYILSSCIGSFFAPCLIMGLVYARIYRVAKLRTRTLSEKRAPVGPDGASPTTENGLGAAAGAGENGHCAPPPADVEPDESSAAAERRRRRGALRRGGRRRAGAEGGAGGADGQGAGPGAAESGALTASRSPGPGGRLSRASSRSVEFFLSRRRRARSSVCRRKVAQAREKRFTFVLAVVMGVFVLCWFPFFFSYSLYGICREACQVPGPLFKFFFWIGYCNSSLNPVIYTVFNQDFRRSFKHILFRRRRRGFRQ
Sequence of Dual specificity protein phosphatase 6 (Homo sapiens) (Q16828 whole entry, looked up): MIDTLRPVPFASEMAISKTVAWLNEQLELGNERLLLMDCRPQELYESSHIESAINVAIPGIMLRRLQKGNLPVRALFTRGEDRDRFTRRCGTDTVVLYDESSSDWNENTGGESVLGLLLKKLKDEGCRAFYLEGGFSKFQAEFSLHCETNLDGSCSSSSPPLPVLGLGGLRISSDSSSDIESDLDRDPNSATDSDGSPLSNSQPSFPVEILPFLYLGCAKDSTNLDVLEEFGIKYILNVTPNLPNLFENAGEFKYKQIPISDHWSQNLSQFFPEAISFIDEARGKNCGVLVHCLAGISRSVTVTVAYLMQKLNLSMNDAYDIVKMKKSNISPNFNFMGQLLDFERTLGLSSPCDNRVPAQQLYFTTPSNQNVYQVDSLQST

For `CCOC(=O)C1CSc2[nH]c(=O)sc2C1c1ccccc1` (stereo not given), in [1], the cell count amounted to 537. In addition, the inhibition in assay [1] was -1.3% (inactive); in [3] it was -19.3% (inactive); in [5], -1.12% (inactive); in assay [10], -4.31% (inactive); in [11] it was 5.91% (inactive); in assay [12] it was 99.1% (active). For the same compound, in assay [2], the inhibition of aggregation was -4% (inactive). Further, the nuclei count in [2] was 126%; in assay [3], 144%. Besides, the z-score in assay [4] (setting [13]) is 0.417; in assay [4] (setting [14]), -0.0363; in assay [4] (setting [15]), 0.692. In addition, the fluorescence slope in assay [6] is -0.378 (inactive). The NADPH fluorescence slope in assay [7] was -6.9e-05 (inactive). Moreover, in [8], the slope was 0.00596 (inactive). For the same compound, the outcome in assay [9] was inactive.

As for `CCN(CC)CCOC(=O)C1(C2CCCCC2)CCCCC1`, the cell count in [1] turned out to be 520. In addition, the inhibition in assay [1] was -11.3% (inactive); in assay [3], -57.3% (inactive); in [5] it was -6.41% (inactive); in assay [10] it was -2.13% (inactive) and -31% (inactive); in assay [11] it was 10.2% (inactive); in assay [12], 38.4% (inactive). Moreover, the inhibition of aggregation in assay [2] was 17.1% (inactive). For the same compound, the figures for the nuclei count in [2] and in assay [3] were 96% and 118%, respectively. Besides, the z-score was -0.235 in [4] (setting [13]), -0.682 in [4] (setting [14]) and 1.64 in assay [4] (setting [15]). In addition, the fluorescence slope in assay [6] was -0.494 (inactive). In addition, the NADPH fluorescence slope in [7] is -5.1e-05 (inactive). Also, the slope in [8] was 0.00415 (inactive). Moreover, in assay [9], the outcome was inactive.

As to `CC1C/C=C/C=C/C=C/C=C/C(O[C@@H]2O[C@H](C)[C@@H](O)[C@H](N)[C@@H]2O)CC2OC(O)(CC(O)CC3OC3/C=C/C(=O)O1)CC(O)C2C(=O)O` (stereo not given in full), the cell count in assay [1] amounted to 624. The inhibition in assay [1] was -3.2% (inactive); in assay [3], -59.4% (inactive); in assay [5] it was 11.3% (inactive); in assay [10], 1.43% (inactive); in assay [11], 7.33% (inactive); in assay [12], 28.4% (inactive). In addition, the inhibition of aggregation in assay [2] is 0.7% (inactive). The nuclei count in assay [2] was determined as 111%; in [3] it was 135%. Also, the values for the z-score in [4] (setting [13]), in [4] (setting [14]) and in assay [4] (setting [15]) were -0.528, -0.94 and -0.621, respectively. In assay [6], the fluorescence slope is -0.469 (inactive). Also, in assay [7], the NADPH fluorescence slope was -4.6e-05 (inactive). For the same compound, the slope in assay [8] is 0.00542 (inactive). Also, the compound was called inactive in [9].

Turning to `CC(=O)N=c1sc(S(N)(=O)=O)nn1C`, the cell count in assay [1] is 541. The inhibition in assay [1] is -11.9% (inactive); in assay [3] it was -94% (inactive); in [5], 9.37% (inactive); in [10], 13.4% (inactive); in [11] it was 4.97% (inactive); in [12], 15.9% (inactive). Further, the inhibition of aggregation in [2] was 7.8% (inactive). For the same compound, the nuclei count in assay [2] was determined as 88.8%; in [3], 104%. The z-score turned out to be 0.515 in assay [4] (setting [13]), 1.15 in assay [4] (setting [14]) and 1.01 in [4] (setting [15]). Moreover, in [6], the fluorescence slope was -0.454 (inactive). Further, the NADPH fluorescence slope in [7] was -6.4e-05 (inactive). For the same compound, in assay [8], the slope was 0.00535 (inactive). In addition, in [9], the compound was classed as inactive.

Take `CC(C)(C)n1cnc2cc(NS(=O)(=O)c3ccc(Br)cc3)ccc21`: the cell count in [1] was determined as 543. Further, the inhibition was -1.5% (inactive) in assay [1]; -37% (inactive) in assay [3]; -5.26% (inactive) in [5]; -15% (inactive) in assay [10]; 15.5% (inactive) in assay [11]; 13.8% (inactive) in assay [12]. For the same compound, the inhibition of aggregation in assay [2] was -9.9% (inactive). Further, the nuclei count in assay [2] turned out to be 99.9%; in [3], 108%. Further, the z-score is 0.246 in assay [4] (setting [13]), 1.31 in assay [4] (setting [14]) and -0.322 in assay [4] (setting [15]). Besides, in assay [6], the fluorescence slope was -0.373 (inactive). The NADPH fluorescence slope in assay [7] was 2.9e-05 (inactive). Moreover, in assay [8], the slope is 0.00461 (inactive). The compound was classed as inactive in assay [9].

Usually inhibition stands for the relative decrease from the control value, in per cent.
